Several values for one entry are separate records, joined by “and”; a condition that tells them apart may be missing. Identical values can stand only once. About 2,000 (36%) of roughly 5,500 compounds were called active. Another 18% or so got no clear call; they are omitted. Rule as the data show it: active = normalized growth mostly below about 0.91 (no sharp cut-off); inconclusive = no clear call, values can overlap the other calls; inactive = mostly above about 0.92. This is one part of the list.
Experiment: chemical genetic growth profiling, strain panel (AID 1159580);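 also: tested at 20 µM; growth read once vehicle control cultures reached saturation at 30 °C; 1 = growth at the plate median or of vehicle wells; lower values mean less growth of the strain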
Conditions: S. cerevisiae deletion strains, growth OD

Measured: normalized growth

O=C(O)C1=CCCNC1
inactive: locus YAL021C, strain ccr4, hits give low values 1.02 | locus YAL026C, strain drs2, hits give low values 0.991 | locus YAL030W, strain snc1, hits give low values 0.999 | locus YBL061C, strain skt5, hits give low values 0.993 | locus YBR009C, strain hhf1, hits give low values 1.04 | locus YBR021W, strain FUR4, hits give low values 1.02 | locus YBR023C, strain chs3, hits give low values 1.01 | locus YBR171W, strain sec66, hits give low values 0.985 | locus YBR229C, strain ROT2, hits give low values 1 | locus YBR231C, strain swc5, hits give low values 0.981 | locus YBR279W, strain paf1, hits give low values 0.988 | locus YCL011C, strain gbp2, hits give low values 1.01 | locus YCL016C, strain dcc1, hits give low values 1.02 | locus YCL029C, strain bik1, hits give low values 0.974 | locus YCL061C, strain MRC1 (second series), hits give low values 1.01 | locus YCL069W, strain vba3, hits give low values 1 | locus YCR088W, strain abp1, hits give low values 0.989 | locus YDL005C, strain med2, hits give low values 0.978 | locus YDL035C, strain GPR1, hits give low values 0.99 | locus YDL040C, strain nat1, hits give low values 0.989 | locus YDL074C, strain BRE1, hits give low values 0.984 | locus YDL101C, strain DUN1, hits give low values 1.01 | locus YDL185W, strain tfp1, hits give low values 0.968 | locus YDL192W, strain arf1, hits give low values 0.973 | locus YDR001C, strain nth1, hits give low values 0.99 | locus YDR069C, strain doa4, hits give low values 0.999 | locus YDR101C, strain arx1, hits give low values 0.979 | locus YDR137W, strain rgp1, hits give low values 1.01 | locus YDR159W, strain sac3, hits give low values 0.96 | locus YDR162C, strain NBP2, hits give low values 1.04 | locus YDR195W, strain ref2 0.959 | locus YDR297W, strain sur2, hits give low values 1 | locus YDR318W, strain mcm21, hits give low values 0.995 | locus YDR334W, strain swr1, hits give low values 0.979 | locus YDR335W, strain msn5, hits give low values 0.995 | locus YDR363W, strain ESC2, hits give low values 1.01 | locus YDR388W, hits give low values 0.989 | locus YDR392W, strain spt3, hits give low values 0.941 | locus YDR502C, strain sam2, hits give low values 0.987 | locus YEL003W, strain gim4, hits give low values 0.989 | locus YEL037C, strain rad23, hits give low values 0.989 | locus YEL061C, strain CIN8 (second series), hits give low values 0.987 | locus YEL061C, strain CIN8, hits give low values 0.998 | locus YER002W, strain NOP16, hits give low values 0.91 | locus YER015W, strain faa2, hits give low values 0.984 | locus YER016W, strain bim1, hits give low values 0.995 | locus YER110C, hits give low values 0.965 | locus YER111C, strain swi4, hits give low values 0.981 | locus YER155C, strain BEM2 (second series), hits give low values 0.959 | locus YER155C, strain BEM2, hits give low values 0.985 | locus YER167W, strain BCK2, hits give low values 0.991 | locus YFR010W, strain ubp6, hits give low values 0.973 | locus YGL078C, strain dbp3, hits give low values 1.01 | locus YGL086W, strain mad1, hits give low values 0.98 | locus YGL167C, strain pmr1, hits give low values 0.99 | locus YGL173C, strain kem1, hits give low values 0.99 | locus YGL227W, strain vid30, hits give low values 0.989 | locus YGL240W, strain doc1, hits give low values 0.986 | locus YGL248W, strain PDE1, hits give low values 1.02 | locus YGL253W, strain hxk2, hits give low values 0.981 | locus YGR135W, strain pre9, hits give low values 0.997 | locus YGR229C, strain SMI1, hits give low values 1.02 | locus YGR252W, strain gcn5, hits give low values 1.15 | locus YHR013C, strain ard1, hits give low values 0.979 | locus YHR027C, strain rpn1, hits give low values 0.993 | locus YHR030C, strain SLT2, hits give low values 0.985 and 1.04 | locus YHR079C, strain IRE1 (second series), hits give low values 0.974 | locus YHR079C, strain IRE1, hits give low values 1.04 | locus YHR094C, strain hxt1, hits give low values 0.981 | locus YHR129C, strain ARP1, hits give low values 0.992 | locus YHR142W, strain chs7, hits give low values 1.02 | locus YHR200W, strain rpn10, hits give low values 0.984 | locus YIL066C, strain RNR3, hits give low values 1.01 | locus YIL073C, strain SPO22, hits give low values 0.943 | locus YIL125W, strain kgd1, hits give low values 0.987 | locus YIR030C, strain dcg1, hits give low values 0.987 | locus YJL092W, strain hpr5, hits give low values 0.991 | locus YJL095W, strain BCK1 (second series), hits give low values 1 | locus YJL095W, strain BCK1, hits give low values 1.05 | locus YJL115W, strain asf1, hits give low values 0.985 | locus YJL129C, strain trk1, hits give low values 0.99 | locus YJL134W, strain LCB3, hits give low values 0.991 | locus YJL154C, strain vps35, hits give low values 0.98 | locus YJL164C, strain tpk1, hits give low values 1.02 | locus YJL166W, strain qcr8, hits give low values 1.01 | locus YJL168C, strain set2, hits give low values 0.993 | locus YJL187C, strain SWE1 (second series), hits give low values 1.02 | locus YJR043C, strain POL32, hits give low values 1.01 | locus YJR066W, strain TOR1, hits give low values 0.997 | locus YJR075W, strain HOC1, hits give low values 1.01 and 1 | locus YKL009W, strain mrt4, hits give low values 0.961 | locus YKL068W, hits give low values 1 | locus YKL085W, strain MDH1 (second series), hits give low values 0.973 | locus YKL085W, strain MDH1, hits give low values 0.973 | locus YKL160W, strain elf1, hits give low values 1 | locus YKL190W, strain CNB1, hits give low values 0.997 | locus YKR001C, strain vps1, hits give low values 0.999 | locus YKR026C, strain gcn3, hits give low values 0.981 | locus YKR091W, strain srl3, hits give low values 0.995 | locus YLL001W, strain dnm1, hits give low values 0.993 | locus YLL026W, hits give low values 0.994 | locus YLL041C, strain sdh2, hits give low values 0.987 | locus YLR027C, strain aat2, hits give low values 0.969 | locus YLR039C, strain RIC1, hits give low values 0.963 | locus YLR058C, strain SHM2, hits give low values 1.01 | locus YLR102C, strain apc9, hits give low values 0.97 | locus YLR113W, strain HOG1, hits give low values 1.02 | locus YLR221C, strain rsa3, hits give low values 0.96 | locus YLR258W, strain gsy2, hits give low values 1.02 | locus YLR262C, strain YPT6 (second series), hits give low values 1.01 | locus YLR262C, strain YPT6, hits give low values 0.999 | locus YLR268W, strain sec22, hits give low values 0.975 | locus YLR320W, strain mms22, hits give low values 0.963 | locus YLR330W, strain CHS5, hits give low values 0.984 | locus YLR342W, strain FKS1 (second series), hits give low values 0.987 | locus YLR342W, strain FKS1, hits give low values 0.983 | locus YLR357W, strain rsc2, hits give low values 0.969 | locus YLR370C, strain arc18, hits give low values 0.998 | locus YLR371W, strain rom2, hits give low values 0.977 | locus YLR384C, strain iki3, hits give low values 0.973 | locus YLR418C, strain cdc73, hits give low values 1.04 | locus YML016C, strain PPZ1, hits give low values 0.995 | locus YML032C, strain rad52, hits give low values 0.989 | locus YML120C, strain ndi1, hits give low values 1.01 | locus YML124C, strain tub3, hits give low values 1.01 | locus YMR058W, strain fet3, hits give low values 0.992 | locus YMR078C, strain ctf18, hits give low values 0.974 | locus YMR125W, strain sto1, hits give low values 1.01 | locus YMR129W, hits give low values 0.992 | locus YMR205C, strain PFK2, hits give low values 1.01 | locus YMR223W, strain ubp8, hits give low values 1 | locus YMR231W, strain pep5, hits give low values 0.985 | locus YMR263W, strain SAP30, hits give low values 1 and 1.01 | locus YMR307W, strain GAS1, hits give low values 1.12 | locus YNL067W, strain RPL9B, hits give low values 1.03 | locus YNL071W, strain lat1, hits give low values 1 | locus YNL153C, strain GIM3, hits give low values 1.04 and 1.02 | locus YNL175C, strain NOP13, hits give low values 1 | locus YNL183C, strain NPR1, hits give low values 1.01 | locus YNL197C, strain WHI3, hits give low values 0.915 | locus YNL209W, strain ssb2, hits give low values 1.01 | locus YNL224C, strain SQS1, hits give low values 1 | locus YNL233W, strain BNI4, hits give low values 1.02 | locus YNL248C, strain rpa49, hits give low values 0.965 | locus YNL250W, strain rad50, hits give low values 0.978 | locus YNL271C, strain bni1, hits give low values 0.994 | locus YNL298W, strain CLA4, hits give low values 0.987 | locus YNL307C, strain MCK1, hits give low values 0.992 | locus YNL322C, strain KRE1 (second series), hits give low values 1 | locus YNL322C, strain KRE1, hits give low values 1.01 | locus YNR049C, strain mso1, hits give low values 0.976 | locus YNR052C, strain pop2, hits give low values 1.01 | locus YOL006C, strain TOP1, hits give low values 0.976 | locus YOL012C, strain htz1 1.03 | locus YOL147C, strain pex11, hits give low values 0.984 | locus YOR001W, strain rrp6, hits give low values 0.943 | locus YOR061W, strain CKA2, hits give low values 0.992 | locus YOR069W, strain VPS5, hits give low values 0.989 | locus YOR070C, strain gyp1, hits give low values 0.982 | locus YOR080W, strain dia2, hits give low values 0.987 | locus YOR083W, strain WHI5 (second series), hits give low values 1.03 | locus YOR083W, strain WHI5, hits give low values 1.01 | locus YOR106W, strain vam3, hits give low values 1.01 | locus YOR136W, strain idh2, hits give low values 0.984 | locus YOR144C, strain elg1, hits give low values 0.988 | locus YOR184W, strain ser1, hits give low values 0.97 | locus YOR231W, strain MKK1, hits give low values 1.05 | locus YOR265W, strain rbl2, hits give low values 0.992 | locus YOR270C, strain vph1, hits give low values 0.976 | locus YOR290C, strain snf2, hits give low values 0.985 | locus YOR316C, strain cot1, hits give low values 0.98 | locus YPL051W, strain arl3, hits give low values 0.981 | locus YPL055C, strain LGE1, hits give low values 1.01 | locus YPL078C, strain atp4, hits give low values 1.01 | locus YPL106C, strain sse1, hits give low values 1.01 | locus YPL240C, strain hsp82, hits give low values 0.992 | locus YPL256C, strain CLN2, hits give low values 1.03 | locus YPR119W, strain clb2, hits give low values 0.973 | locus YPR141C, strain kar3, hits give low values 0.983 | locus YPR163C, strain tif3, hits give low values 0.983 | locus YPR167C, strain met16, hits give low values 0.958 | strain wtn01, hits give low values 0.985

Reference: PubChem BioAssay AID1159580 (chemical genetic matrix, 2015)
